# The campaign covered roughly 360,000 compounds. About 1,300 (0.36%) were called active. This excerpt belongs to a sample that is enriched for actives. Values without a mark were called inactive. No stated cut-off is given here; in the data, active means inhibition above about 35% (passing the limit was not always enough); inactive means the rest.
# Molecular target: Polyadenylate-binding protein 1 (Homo sapiens) (UniProt P11940)
# Test: inhibitors of PABP1 MLLE–PAM2 peptide binding, primary screen, biochemical, fluorescence polarization, FITC-PAM2, GST-MLLE (AID 588489);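 further: plate controls were DMSO wells with GST-MLLE for no effect and wells lacking GST-MLLE protein for full effect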
# Conditions: at 20 µM, stronger effect = higher value
# Sequence of Polyadenylate-binding protein 1 (Homo sapiens) (P11940 whole entry, looked up): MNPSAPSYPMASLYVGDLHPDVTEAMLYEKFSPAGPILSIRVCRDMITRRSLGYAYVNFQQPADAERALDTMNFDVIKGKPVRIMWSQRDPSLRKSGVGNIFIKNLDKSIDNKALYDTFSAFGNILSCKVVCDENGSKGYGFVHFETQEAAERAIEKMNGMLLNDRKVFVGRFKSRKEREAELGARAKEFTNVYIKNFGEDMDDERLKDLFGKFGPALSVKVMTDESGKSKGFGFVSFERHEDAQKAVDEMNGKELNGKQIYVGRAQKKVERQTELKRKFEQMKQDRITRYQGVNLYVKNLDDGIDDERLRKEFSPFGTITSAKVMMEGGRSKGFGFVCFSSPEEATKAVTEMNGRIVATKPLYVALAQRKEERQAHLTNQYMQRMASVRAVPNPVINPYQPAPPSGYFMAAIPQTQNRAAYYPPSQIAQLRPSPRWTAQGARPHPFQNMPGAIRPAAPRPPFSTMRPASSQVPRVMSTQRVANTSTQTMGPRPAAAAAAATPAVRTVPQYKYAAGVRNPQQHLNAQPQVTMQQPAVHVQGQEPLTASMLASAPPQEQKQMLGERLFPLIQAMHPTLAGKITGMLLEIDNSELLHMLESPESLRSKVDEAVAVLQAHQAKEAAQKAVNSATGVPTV
row,Compound,inhibition
1,O=c1[nH]c(=O)c2nc3ccccc3nc2[nH]1,53.2% (active)
2,Cc1ccc(CNC(=O)C2CCN(S(=O)(=O)c3ccc4nc5c(c(C(=O)O)c4c3)CC(C)CC5)CC2)cc1 (configuration not stated),-3.02%
3,CCN(CC)C(=O)COc1coc(CN2CCN(Cc3ccccc3)CC2)cc1=O,9.67%
4,O=C(CC12CC3CC(CC(C3)C1)C2)Nc1ccc2c(c1)COC2=O,10.3%
5,O=C1c2ccccc2C2=Nc3ccccc3SC(c3ccccc3F)C12 (configuration not stated),-2.44%
6,Cc1ccc(C2SCC(=O)N2c2ccccc2)cc1 (configuration not stated),48.1% (active)
7,NC(=S)c1ccc(C(N)=S)o1,37.7% (active)
8,COCCCNC(=O)Cc1ccc(-n2c(C)nc3cccnc32)cc1,18.3%
9,COCCn1c(N)c(N(Cc2ccccc2)C(=O)C2CCCCC2)c(=O)[nH]c1=O,-2.43%
10,Cc1nc([N+](=O)[O-])nn1C12CC3CC(CC(Br)(C3)C1)C2,39.5% (active)
11,Cn1cnnc1SCc1nnc(-c2ccccc2Br)o1,-6.49%
12,NNC(=O)CNC(c1ccccc1)c1cc(Cl)ccc1NC(=O)c1ccccc1 (configuration not stated),-2.37%
13,O=C1c2cccc(OCC(=O)N3N=C(c4cccs4)CC3c3ccc(F)cc3)c2CCN1Cc1ccccc1 (configuration not stated),0.32%
14,Cc1ccc(C)c(S(=O)(=O)N2CCCOC2CNC(=O)C(=O)NC2CCCCC2)c1 (configuration not stated),-1.96%
15,CC(=O)Nc1cc(-c2ccccc2F)cn2c(-c3cccc(C(F)(F)F)c3)cnc12,-12.1%
16,CC(=O)c1cnc(SCCN2C(=O)c3ccccc3C2=O)nc1C,4.46%
17,O=C(NCc1cc(F)cc(C(F)(F)F)c1)C1CCC(=O)N(C2CCCC2)C1 (configuration not stated),2.19%
18,CC(=O)Nc1ccc(S(=O)(=O)N2CCN(c3ccc([N+](=O)[O-])c(NCCN4CCOCC4)c3)CC2)cc1,-9.63%
19,CC[N+]1(CC)CC2=Cc3ccccc3CC2C1 (configuration not stated),-5.91%
20,COc1ccc(Nc2ccc([N+](=O)[O-])cn2)cn1,48.7% (active)
21,CCOC(=O)Cc1cc(=O)[nH]c(/N=C(\N)Nc2ccc(OC)cc2)n1,3.52%
22,CCc1noc(C)c1C(=O)N1CCCC(N2CCN(c3ccc(F)cc3)CC2)C1 (configuration not stated),-6.88%
23,O=C(CN1C(=O)c2ccc([N+](=O)[O-])cc2C1=O)Nc1nnc(C2CC2)s1,-18.6%
24,CC1CCN(C(=S)NC(=O)c2ccccc2Br)CC1,15%
25,COc1ccc(C(C)(C)C)cc1NC(=O)CN(C)C1=NS(=O)(=O)c2ccccc21,-40.4%
26,COc1ccc(C(=O)N2CCN(c3ccc(C(C)=O)cc3F)CC2)cc1S(=O)(=O)NC1CC1,0.55%
27,CCn1c(CNC(=O)c2ccc(OC)c(OC)c2)nnc1SCC(=O)Nc1ccccc1,-12%

# From PubChem BioAssay AID588489 (Sanford-Burnham Center for Chemical Genomics, 2011)
